Screens (PubChem BioAssay)
Sampled rows, rich in hits. Any-hit rate of the full collection: about 4.1%.
DAX1 inh-1: inhibitors of DAX1 repression of SF-1 activated StAR promoter. inhibition, % at 6.8 µM. actives 1.1% (n = 370,000). AID 652010. HEK293T StAR-luciferase reporter, SF-1/DAX-1 repression relief;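 active means inhibition above the mean over all tested compounds plus 3 SD, cut at about 3.6% in these data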;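 further: 0% = DAX-1 cells with DMSO and 100% = cells lacking DAX-1 with DMSO; higher inhibition means more luminescence from relief of DAX-1 repression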
hgDAF12 agonist: hgDAF-12 agonism, primary luciferase screen | HEK293 GAL4-hgDAF12 UAS-luciferase reporter, agonist luminescence; normalized to butyrate control | activation, % at 6.8 µM | actives 1.8% (n = 370,000) | AID 687014;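 active means activation above a cutoff set at the mean of all screened compounds plus 3 SD, cut at about 10% in these data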;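 further: 0% = DMSO wells and 100% = sodium butyrate wells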
ssDAF-12 act: S. stercoralis DAF-12 activation, primary screen; HEK293 ssDAF-12/GRIP1 lit1-tk-luc reporter, luminescence; % of 3 µM dafachronic acid response; actives 1% (n = 370,000); activation, % at 6.8 µM;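 active means activation above the mean over all tested compounds plus 3 SD, cut at about 0.9% in these data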;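 further: 0% = DMSO-only wells and 100% = 3 µM delta7-dafachronic acid wells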
hcDAF12 agonist: activates DAF-12 receptor from parasite H. contortus; activation, % at 6.8 µM; AID 652067; HEK293 hcDAF-12 lit1-tk-luc reporter, luminescence; 0% DMSO, 100% Δ7-dafachronic acid; actives 1.4% (n = 370,000);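 active means activation above the mean of all tested compounds plus 3 SD, cut at about 5.5% in these data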;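 further: 100% = response to 3 µM Δ7-dafachronic acid high control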
DAX1 inh-2: NR0B1 (DAX1) inhibition; inhibition, % at 6.75 µM; AID 504766; actives 0.99% (n = 340,000); HEK293 Gal4-DAX1 luciferase reporter, luminescence; P51843;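 active means inhibition above the mean over all tested compounds plus 3 SD, cut at about 4.2% in these data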;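 further: 0% = DAX1-transfected cells with DMSO and 100% = empty-vector control cells with DMSO; inhibition shows as a rise in luminescence from relieved DAX1 repression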
Target sequence (P51843 207-470 limits assumed): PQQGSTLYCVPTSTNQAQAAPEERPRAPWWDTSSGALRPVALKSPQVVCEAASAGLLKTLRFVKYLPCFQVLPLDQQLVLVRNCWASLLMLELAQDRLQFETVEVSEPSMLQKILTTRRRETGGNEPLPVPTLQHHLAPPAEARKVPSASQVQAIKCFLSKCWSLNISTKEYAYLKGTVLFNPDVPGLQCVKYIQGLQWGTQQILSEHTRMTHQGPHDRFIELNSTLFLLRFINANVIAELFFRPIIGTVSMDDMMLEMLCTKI
* = called active by the depositor; . = no result given.

SMILES	DAX1 inh-1	hgDAF12 agonist	ssDAF-12 act	hcDAF12 agonist	DAX1 inh-2
O=C(Cn1cc(S(=O)(=O)Cc2ccccc2F)c2ccccc21)N1CCOCC1	-0.3	11.0*	-1.0	0.0	0.2
Cc1cc(CN(C)C(=O)CCc2nnc(Cc3cccc(C(F)(F)F)c3)o2)on1	0.9	6.0	-0.4	1.7	3.4
COc1cc(CNc2ccc(N3CCN(C(C)=O)CC3)cc2)ccc1OCc1ccc(F)cc1	-1.1	11.2*	-1.5	-0.8	-0.3
COC(=O)c1ccc(COc2cc(O)c3c(c2)OC(C)(C)CC3=O)cc1	0.5	1.3	-1.0	-1.1	0.5
CCSc1nnc(NC(=O)C2CCCCC2)s1	1.0	5.2	-0.1	0.6	4.7*
COc1ccc(C(=O)COC(=O)CNC(=O)c2cc(OC)cc(OC)c2)cc1	0.1	-2.9	-1.3	-1.6	-1.4
Cc1nc2c(OCc3ccc(C#N)cc3)cccn2c1N(C)C(=O)CCC1CCCC1	-2.1	-1.8	-1.4	-3.4	.
O=CN1N=C(c2ccccc2)CC1c1ccccc1[N+](=O)[O-] (stereo unspecified)	-0.5	1.5	0.0	0.9	1.3
CC(C)(C)c1ccc(S(=O)(=O)N2CCN(C(=O)C(=O)c3cccc(C(F)(F)F)c3)CC2)cc1	0.9	1.2	-1.3	-1.1	.
CCOC(=O)/C(C#N)=C/C=C1/C=CC=CN1C	0.4	4.2	-1.4	-1.2	5.7*
O=C(C/C=N/OCc1c(Cl)cccc1Cl)c1ccccc1	0.7	5.8	0.9*	3.7	0.4
COc1ccc2[nH]c(=O)c(CNc3ccccc3C)cc2c1	1.3	7.0	1.4*	3.4	2.5
O=C(O)c1ccc(S(=O)(=O)NN=Cc2c[nH]c3ccccc23)cc1	-1.2	1.5	-0.1	2.5	0.9
CCOc1ccc2cc(C#N)c(SCC(=O)N3CCOCC3)nc2c1	2.7	10.6*	0.4	2.7	2.6
CCOC(=O)c1cnc2c(ccc3ccccc32)c1NCCCN(C)C	1.4	13.1*	0.2	2.4	8.1*
N/C(=N\OC(=O)Nc1ccccc1)c1ncc(C(F)(F)F)cc1Cl	0.3	0.3	-0.3	5.6*	1.9
COc1cc2c(cc1OC)C(c1ccccc1N)=NCC2	-0.2	-5.0	-1.2	-0.3	.
COc1ccc(C2CCc3cc4c(cc3C2=NOC(C)=O)OCO4)cc1OC (stereo unspecified)	-3.5	-3.7	-1.4	-1.8	-1.2
CCOC(=O)c1c(C)[nH]c(C(=O)COC(=O)CCSc2ccccc2)c1C	0.3	8.9	0.1	6.3*	0.7
CC(=O)Nc1ccc(-c2ccnc3c2CC(C(=O)NCCc2ccccc2)O3)cc1 (stereo unspecified)	0.2	-1.1	-0.9	-1.0	.
CC(C)[C@H](NC(=O)N1c2ccccc2NC(=O)[C@@H]1C(C)C)C(=O)N[C@@H](Cc1ccccc1)C(=O)O	0.1	1.5	-0.3	-0.6	1.1
COc1ccc(Nc2nc(N)nc(CSC(=S)N3CCN(C)CC3)n2)cc1	-0.6	3.5	5.4*	-0.3	1.9
O=c1c2ccccc2nnn1CSc1nnnn1-c1ccc(O)cc1	-0.2	-1.5	-1.8	4.2	-0.1
Cc1cc(NC(=O)COc2cc(F)cc(F)c2)n(-c2ccccc2)n1	-2.3	3.3	-1.8	-1.5	.
CCN(CC(=O)NCc1cccs1)S(=O)(=O)c1cc(NC(C)=O)ccc1OC	0.0	-3.7	-0.7	-2.2	-1.5
SMILES	DAX1 inh-1	hgDAF12 agonist	ssDAF-12 act	hcDAF12 agonist	DAX1 inh-2
CC12CC3(C)CC(C)(C1)CC(C(N)=O)(C2)C3	-0.4	3.1	-1.7	-1.8	5.8*
COc1cccc(NC(=O)C2CCCN2C(=O)Nc2ccc(Cl)cc2)c1 (stereo unspecified)	0.3	3.1	-1.6	-1.6	.
CCCCCCCCN1CCS(=O)(=O)N(Cc2ccc(C(F)(F)F)cc2)C(C(=O)OC)C1 (stereo unspecified)	-0.8	-0.7	-1.4	-2.0	.
COC(=O)[C@H](C(C)C)N(CCc1cn(Cc2ccc(C)cc2)nn1)S(=O)(=O)c1ccc(F)cc1Br	0.3	1.5	-1.7	3.9	.
O=C(c1ccccc1)c1ncc(C(F)(F)F)cc1Cl	-0.1	2.4	-1.1	-0.9	0.4
COc1cccc(OC(C)CCN2CCC(C(O)(c3ccccc3)c3ccccc3)CC2)c1 (stereo unspecified)	-0.9	0.8	0.9*	2.6	.
COc1ccc(N2CCN(CCCNC(=O)CCc3ccc(F)cc3)CC2)cc1	1.1	3.3	-0.7	0.4	.
CCCCNCc1nc2ccccc2c(=O)[nH]1	-0.3	1.5	-0.7	-0.6	-0.6
CCOc1ccc(N(CC(=O)Nc2ccc(C)cc2)S(C)(=O)=O)cc1	0.8	12.3*	-0.2	3.2	1.8
C=CCN1[C@H](Cc2ccccc2)COc2cc(N3CCSCC3)ccc2S1(=O)=O	-2.2	3.2	-2.1	-2.1	.
CCOc1ccc(NC(=O)N(C2CCCCC2)C(C)c2ccncc2)cc1 (stereo unspecified)	-0.4	0.8	1.6*	2.7	-0.3
N=C1SC(CC(=O)Nc2ccccc2[N+](=O)[O-])C(=O)N1c1ccccc1 (stereo unspecified)	-0.4	-1.8	1.6*	0.4	-0.6
COCCNC(=O)C1CC(c2ccc([N+](=O)[O-])cc2)=NO1 (stereo unspecified)	-0.2	0.2	-1.0	-0.7	2.0
CCN(CC)C(=O)c1ncn2c1C(=O)N[C@H](C)C2	-0.6	-2.1	-0.5	1.4	.
O=S(=O)(NCCCc1ccccc1)c1ccc(F)c(F)c1	0.0	0.6	-1.1	-2.1	4.8*
CC(=O)Nc1cccc2c1C(=O)N(c1ccc(C)cc1)C2=O	1.6	2.5	0.4	6.0*	0.0
COc1ccc(C2CC(c3ccccc3)=NN2c2ccc(N)cc2)cc1 (stereo unspecified)	1.8	10.7*	-0.1	2.7	1.4
O=C(NCCCn1ccnc1)c1ccc(C(F)(F)F)cc1	-0.2	4.7	-0.5	1.7	0.5
COc1ccc(Cc2nnc(SCC(=O)Nc3nc(C)cs3)o2)cc1	0.3	-0.5	1.0*	-1.5	0.5
COc1ccc(OC)c(C=Nc2ccccc2-c2nc3ccccc3[nH]2)c1	1.8	12.3*	0.1	2.7	2.8
CC(C)CNc1cccc2c1S(=O)(=O)N(Cc1cn(Cc3ccc(C(F)(F)F)cc3)nn1)Cc1ccccc1O2	0.3	1.9	-1.2	-1.4	.
COC(=O)[C@@]12CCCCC3=C1N(CCC3)C(=O)[C@H]2CC(=O)N1CCOCC1	-0.8	-0.2	-1.3	-2.8	.
Cc1ccccc1OC(=O)C1C(c2ccccc2)C(C(=O)O)C1c1ccccc1 (stereo unspecified)	0.4	3.0	0.1	5.0	5.0*
COC(=O)C1CN(C2CCCC2)CCS(=O)(=O)N1Cc1cn(Cc2ccc(OC)cc2)nn1 (stereo unspecified)	0.2	6.9	-0.7	-2.9	.
